Bioassay records from PubChem BioAssay.
Compounds with a hit are over-represented: about 18% of the library has one in this group of screens.
VP16 counter: VP16 counterscreen qHTS for inhibitors of ROR gamma transcriptional activity; AID 2546, 2010; 3.5% of 310,000 active; Drosophila S2 Gal4-VP16 UAS-luciferase, luminescence, 20 h; Potency, µM (top dose mostly 53.6 µM), for the others: at the top dose activity, negative = inhibition, usual class: inhibitors;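 also: Gal4-VP16 expression switched on by copper sulfate through the metallothionein promoter; potency is read from the fitted curve at half-maximal effect; nearly all actives have a fitted effect of over 50% in size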
DT40 TDP1 no CPT: qHTS for Inhibitors of human tyrosyl-DNA phosphodiesterase 1 (TDP1): qHTS in cells in absence of CPT; Potency, µM (series often up to 46.2 µM), for inactives: top-dose activity change, negative = growth inhibition, usual class: inhibitors; DT40 Tdp1-/- hTDP1 cells, no CPT, ATP luminescence, 48 h; 15% of 420,000 active; also: potency is read from the fitted curve at half-maximal effect; nearly all actives have a fitted effect of over 55% in size
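Chicken DT40 Tdp1-/- cells complemented with human TDP1, screened without camptothecin (DMSO vehicle only), 400 cells/well. Compounds pin-transferred, cells incubated at 37 °C for at least 48 hr. Growth read as ATP-dependent luminescence (CellTiter-Glo, 30 min at RT).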
TDP1 cell CPT: qHTS for Inhibitors of human tyrosyl-DNA phosphodiesterase 1 (TDP1): qHTS in cells in presence of CPT; chicken DT40 Tdp1-/-;hTDP1 cells + 20 nM CPT, ATP luminescence, 48 h; Potency, µM (top dose mostly 46.2 µM), for inactives: at the top dose activity change, negative = growth inhibition, most hits filed as inhibitors; 12% of 420,000 active; AID 686979, 2013; also: potency is read from the fitted curve at half-maximal effect; nearly all actives have a fitted effect of over 55% in size
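Chicken DT40 Tdp1-/- cells complemented with human TDP1, 400 cells/well, exposed to compounds plus 20 nM camptothecin for at least 48 h at 37 C; viability read as ATP content by CellTiter-Glo luminescence.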
LDHA block: qHTS assay for inhibitors of human lactate dehydrogenase; L-lactate dehydrogenase A chain (Homo sapiens), P00338; purified LDHA, NADH/diaphorase-resazurin fluorescence; stronger effect = lower value; activity change, % (values are at about 110 or 230 µM); 0.15% of 480,000 active; AID 1347041, 2019; in the data active = activity change below about -30%; inconclusive = mostly about -25% to -30%;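 also: plate controls were DMSO wells for no effect and wells without enzyme for full effect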
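Enzyme activity of human lactate dehydrogenase 5 (2 nM; 0.06 mM NADH, 0.2 mM pyruvate, 5 min, RT) is measured via a resazurin/diaphorase fluorescence readout of residual NADH.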
RORg inh: qHTS for inhibitors of ROR gamma transcriptional activity. Nuclear receptor ROR-gamma (Mus musculus), P51450. Drosophila S2 Gal4-RORgamma UAS-luciferase reporter, 20 h. Potency, µM (top dose mostly 53.6 µM), for the others: at the top dose activity change, negative = inhibition, usual class: inhibitors. 5.4% of 310,000 active. AID 2551, 2010; also: potency is read from the fitted curve at half-maximal effect; nearly all actives have a fitted effect of over 60% in size
Target sequence (P51450 whole entry, looked up, the tested form may be a part): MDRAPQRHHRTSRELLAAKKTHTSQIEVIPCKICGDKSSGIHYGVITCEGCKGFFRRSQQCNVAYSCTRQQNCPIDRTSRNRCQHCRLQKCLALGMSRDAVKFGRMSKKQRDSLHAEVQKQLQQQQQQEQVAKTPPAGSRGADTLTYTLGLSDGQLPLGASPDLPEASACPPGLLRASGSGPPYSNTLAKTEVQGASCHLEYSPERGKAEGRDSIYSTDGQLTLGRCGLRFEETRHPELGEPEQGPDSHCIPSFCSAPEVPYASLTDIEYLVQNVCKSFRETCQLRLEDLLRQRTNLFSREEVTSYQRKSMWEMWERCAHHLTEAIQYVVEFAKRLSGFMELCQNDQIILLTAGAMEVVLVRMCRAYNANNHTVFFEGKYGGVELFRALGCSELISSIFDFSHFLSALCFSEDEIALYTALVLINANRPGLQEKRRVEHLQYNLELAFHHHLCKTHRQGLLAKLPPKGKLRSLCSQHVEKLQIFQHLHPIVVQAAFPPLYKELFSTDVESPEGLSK
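Schneider cells (Drosophila), stable Gal4 DBD–ROR gamma + UAS-luc; 1 hr cmpd preincubation; Cu2+ induction 700 uM final; 20 hr ambient; luminescence.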
IL1B secr inh: qHTS for Inhibitors of Inflammasome Signaling: IL-1-beta AlphaLISA Primary Screen; activity change, % at 57.5 µM; 4.7% of 360,000 active; THP-1 LPS/ATP IL-1B secretion, AlphaLISA, 16 h; stronger effect = lower value; in the data active = activity change below about -50%; inconclusive = mostly about -30% to -49%
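THP-1 cells pretreated 1 hr with compounds (up to 57.5 uM final), then stimulated with LPS (250 ng/mL final) plus ATP (1.25 mM final); secreted IL-1B measured by AlphaLISA after 16 hr, decreased signal indicating inhibition.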
The depositor's hits bear a star; ? = inconclusive; . = no result given. Unless noted, calls follow the shape of the dose curve; as a rule, active = well fitted curve in the direction sought with a large enough effect; inconclusive = small, poorly fitted or top-dose-only effect, or another doubt; inactive = no such curve, though single readings can be large; an effect the other way counts as inactive or inconclusive. Unless noted, % is scaled to controls: 0 for no effect and ±100 for the full control effect.

SMILES | VP16 counter | DT40 TDP1 no CPT | TDP1 cell CPT | LDHA block | RORg inh | IL1B secr inh
Cc1cccc(N2CCN(CC(=O)Nc3nccs3)CC2)c1C | -12% | -24% | -11% | -3 | 10µM* | 46
CCOC(=O)c1ccc(S(=O)(=O)N2CCC(C(=O)NCCc3ccccn3)CC2)cc1 | . | . | . | 7 | . | .
Cc1cccc(N2CCN(C(=O)c3cccc(-n4c(C)nc5cccnc54)c3)CC2C)c1 (stereo unspecified) | . | 6.5µM* | 8.2µM* | -5 | . | .
COc1ccc2cnn(-c3ccccc3C)c(=O)c2c1OC | -11% | 7.3µM* | 10µM* | -8 | 5% | 20
Cn1c2ccccc2c(=O)c2c(=O)n(-c3ccccc3)c(C3CCCCC3)nc21 | 3% | ? | ? | -6 | -7% | 0
CC(C)(C)C1CCc2c(C(=O)N/N=C/c3cccs3)csc2C1 (stereo unspecified) | -22% | ? | 14µM* | 2 | ? | -1
COc1ccc(OC)c(NC(=O)c2nnn(Cc3ccccc3C)c2N)c1 | -21% | ? | ? | -1 | -14% | -19
COc1ccc(-c2c(C)oc3cc(OCC(=O)c4ccccc4)ccc3c2=O)cc1 | . | . | . | -8 | . | .
Cc1cc(-c2ccccc2)nc2cc(C(=O)NCCCn3ccnc3)nn12 | 4% | 7% | 5% | -7 | ? | ?
CCC(=O)N1CCN(c2nc3c(C)cccc3s2)CC1 | . | ? | ? | -3 | . | .
COc1cccc(C(c2nnnn2-c2c(C)cccc2C)N2CCN(C/C=C/c3ccccc3)CC2)c1OC (stereo unspecified) | . | ? | ? | -1 | . | 0
CCOc1ccc(/C=N/Nc2cc(C)nc(N3CCOCC3)n2)cc1 | -8% | ? | ? | 2 | 31% | 30
CCn1cc(C(=O)NCCCN(C)S(C)(=O)=O)c2ccccc21 | . | . | . | 2 | . | .
C=CCNc1nc2cc(-c3ccccc3OC)sc2c(=O)n1C | . | ? | ? | -16 | . | 13
CC(=O)Nc1ccc(Br)c2ccccc12 | 7% | ? | -17% | -3 | -2% | 7
COc1ccc(/C=C/C(=O)N2c3ccccc3Sc3ccc(C(F)(F)F)cc32)cc1 | -13% | 18µM* | ? | 0 | 19% | -3
COC(=O)c1ccc(CNC(=O)NCC2(c3ccccc3)CC2)cc1 | . | . | . | 13 | . | .
COc1ccccc1CN(Cc1nc2ccccc2c(=O)[nH]1)C(=O)Nc1cccc(C)c1 | 6% | 3.7µM* | 3.3µM* | -1 | 7.1µM* | -5
Cc1ccc(Cl)cc1-c1cc(C(=O)N2CCc3ccccc3C2)[nH]n1 | . | ? | 16µM* | -11 | . | ?
CC(C)CC(=O)N1C/C=C\C[C@@H](c2ccc(Cl)cc2)N(Cc2ccc(Cl)cc2)C(=O)[C@@H]1Cc1ccccc1 | . | 13µM* | 10µM* | . | . | .
Cn1nccc1C(=O)N1CCCC(N2CCN(c3cccc(C(F)(F)F)c3)CC2)C1 (stereo unspecified) | 0% | . | . | . | 29% | .
COc1ccc(NC(=O)C(c2ccccc2)n2c(=O)c(-c3cc4ccccc4[nH]3)nc3ccccc32)cc1 (stereo unspecified) | . | 16µM* | 16µM* | 1 | . | -12
CCOC(=O)N1CCN(C(=O)c2cc(-c3ccncc3)nc3ccccc23)CC1 | . | 5.8µM* | 5.8µM* | -6 | . | 13
S=c1[nH]nc(COc2ccccc2)n1/N=C/c1ccco1 | -3% | -14% | -1% | -4 | 7.9µM* | 17
COC(=O)N=Nc1c(O)n(Cc2ccccc2)c2ccccc12 | 0% | ? | -23% | -3 | -5% | -10
CCOc1ccc(NC(=O)N2CCC(CN3CCCCCC3)CC2)cc1 | . | ? | 18µM* | -5 | . | .
